Bioassay records: PubChem BioAssay, National Center for Advancing Translational Sciences (NCATS)
HCMV inh – qHTS Assay for inhibitors of the human cytomegalovirus (HCMV). HFF cells, HCMV-luciferase reporter, 72 h; hits give low values. activity change, negative = inhibition, % at 57.5 µM. hit rate 4.5% among 410,000. AID 1259415, 2018; in the data active means activity change below about -60%; inconclusive means no clear call, values can overlap the other calls; inactive means above about -39%
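Screen run at 2 compound doses on HFFs infected with reporter HCMV, MOI 1 PFU/cell. Luciferase activity from cell lysates at 72 h post infection gave inhibition relative to buffer-only and Salinomycin wells.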
FMDV inh – High Throughput Screening for Foot and Mouth Disease Virus Antivirals | FMDV antiviral cell-based qHTS | Potency, µM (series often up to 57.9 µM), inactives show at the top dose activity change, negative = inhibition, actives largely listed as inhibitors | hit rate 1.2% among 410,000 | AID 1159524, 2015; calls by dose curve; tested in HEK293T cells; further: read-out not given here; potency means the concentration at half of the fitted maximal effect; nearly all actives have a fitted effect of over 45% in size
Vaccinia mCherry – qHTS for Stage-Specific Inhibitors of Vaccinia Orthopoxvirus: mCherry Reporter Primary qHTS; Vaccinia virus mCherry reporter infection, fluorescence; Potency, µM (titrated, usually from 36.5 µM), for inactives: at the top dose activity change, negative = inhibition, usual class: inhibitors; hit rate 0.63% among 310,000; AID 720579, 2013; calls by dose curve; tested in A549 cells; further: potency means the concentration at half of the fitted maximal effect; nearly all actives have a fitted effect of over 35% in size
HCV inh – qHTS Assay for Inhibitors of Hepatitis C Virus (HCV). Huh7.5.1 HCVcc-Cre infection, luciferase reporter, 44 h. Potency, µM (series often up to 41.8 µM), for the others: at the highest dose activity change, negative = inhibition, hits mostly inhibitors. hit rate 3.4% among 340,000. AID 651820, 2012; active means well fitted inhibition curve with a large enough effect; inconclusive means small, poorly fitted or top-dose-only effect, or another doubt; inactive means no such curve, though single readings can be large or run the other way; further: potency means the concentration at half of the fitted maximal effect
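Reporter virus HCVcc-Cre (~0.5 moi) infects cells exposed to compound; seeding density 1,000 cells/well with 4 h settling beforehand. Luminescence, 15 sec read, taken 44 h post-infection following a 15 min RT substrate incubation.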
VACV Venus inh – qHTS for Stage-Specific Inhibitors of Vaccinia Orthopoxvirus: Venus Reporter Primary qHTS; Potency, µM (titrated, usually from 36.5 µM), for the others: top-dose activity change, negative = inhibition, usual class: inhibitors; hit rate 0.46% among 330,000; Vaccinia virus Venus reporter expression, fluorescence; calls by dose curve; tested in A549 cells; further: potency means the concentration at half of the fitted maximal effect; nearly all actives have a fitted effect of over 30% in size
* hit, by the source's call; i = inactive; ? = inconclusive; . = no result given; + = active, no number; ! = repeats disagree; [ ] = remark or other dose. Most compounds without a hit are left out; they make up all but 7.3% or so of the library. On the % scale 0 is the no-effect control and ±100 the full control effect.

SMILES	HCMV inh	FMDV inh	Vaccinia mCherry	HCV inh	VACV Venus inh
COc1cc(OC)c(NS(=O)(=O)c2cc(C(=O)OC(C)C(=O)NC3CC3)c(Cl)cc2Cl)cc1Cl (stereo unspecified)	-18	10%	-2%	11µM*	-13%
COc1ccc(Cl)cc1C(=O)Nc1ccc(NC(=O)C(C)C)cc1	?	-27%	-14%	4µM*	-16%
COc1cc(NC(=O)c2cccs2)c(C(=O)OCC(=O)c2cc(C)n(-c3ccccc3)c2C)cc1OC	-34	4µM*	-17%	11%	-2%
O=S(=O)(NCc1ccccc1Cl)c1ccc(-c2cnc(C3CC3)o2)cc1	-19	-6%	-25%	.	-20%
Cc1ccc(CS(=O)(=O)c2nc3c(c(N(C)C)n2)CCCC3)cc1	-93*	16%	?	16%	?
CSc1c(CC(=O)Nc2ccc(F)cc2)n(Cc2ccccc2)c2ccccc12	-62*	-22%	-14%	11%	-23%
Cc1cc(C)cc(Nc2ccc3nonc3c2[N+](=O)[O-])c1	-83*	?	-15%	?	-11%
O=C(NCc1ccc(F)cc1Cl)c1ccc(CSCc2ccccc2Cl)o1	?	-16%	-14%	.	-7%
O=C(Cc1n[nH]c(=O)c2ccccc12)OCc1c(Cl)cccc1Cl	-68*	-2%	?	5%	20%
S=C(NCCc1ccccc1)Nc1ccccn1	25	54%	-13%	7%	-11%
CCCCOC(=O)c1ccc(NC(=O)CSc2nc3c(c(=O)[nH]2)CCC3)cc1	-9	-12%	-3%	.	6%
COC(=O)c1ccc(-c2cccc3c2OC(CNC(=O)c2ccc4c(c2)OCCO4)C3)nc1 (stereo unspecified)	.	11%	?	.	?
CCc1nc2sc3c(c2c(=O)n1NC(=O)CCl)CCCC3	-74*	?	.	?	.
Cc1nn2c3ccccc3nc2c2ccccc12	181	20%	.	13µM*	.
COc1ccc(NC(=S)NC2CCCCC2)cn1	-87*	68%	-3%	11%	0%
COC(=O)c1ccc(NC(=O)CSc2nc3ccc(N4C(=O)C5C6C=CC(C6)C5C4=O)cc3s2)cc1 (stereo unspecified)	-64*	14µM*	?	11µM*	7.1µM*
Cc1cc(C)c(CSc2nnc(C)n3c2cc2occc23)c(C)c1	-9	-4%	-18%	.	-19%
Cc1cccc2[nH]cc(/C=C3/C=Nc4ccccc43)c12	.	.	-16%	.	26%
CCC1CCCCN1S(=O)(=O)c1ccc2c(c1)CCN2C(=O)C1CCC1 (stereo unspecified)	-28	?	-25%	?	-21%
CCCCC(=O)NC(c1ccc(N(CC)CC)cc1)c1ccc2cccnc2c1O (stereo unspecified)	-96*	-2%	?	1.4µM*	?
CC(=O)N1c2ccc(S(=O)(=O)NCC3CCC(C(=O)Nc4ccc(C)cc4)CC3)cc2CC1C (stereo unspecified)	-23	?	-13%	.	-23%
CN1CCN(Cc2nc3ccccc3c(=O)n2Cc2nc(-c3ccccc3F)cs2)CC1	13	6%	-14%	?	-9%
O=S(=O)(c1ccccc1F)N1CCN(CCc2ccccc2)CC1	-72*	?	-8%	?	-24%
Cc1ccc(CN2C(=O)c3oc4ccc(C)cc4c(=O)c3C2c2ccc(O)cc2)cc1 (stereo unspecified)	10	-5%	-12%	.	-11%
Cc1ccc(-c2onc(C)c2C)cc1S(=O)(=O)N1CCOc2ccccc21	+	0%	.	?	.
Cc1cccc(NC(=O)c2c([N+](=O)[O-])cnn2C)c1	-14	-2%	.	5%	.
CC1Cc2cc(S(=O)(=O)NCc3ccc(N(C)C)cc3)ccc2N1C(=O)C1CCC1 (stereo unspecified)	-22	?	-21%	.	-9%
Cc1cc(N/N=C/c2cccc(Cl)c2)nc(NCc2ccccc2)n1	-2	-21%	?	13µM*	?
COc1cc(NS(=O)(=O)c2ccc(OC)c(C)c2C)c(OC)cc1Cl	?	-17%	?	10µM*	?
O=C(c1ccco1)N1CCN(S(=O)(=O)c2ccc(Br)cc2)CC1	?	-5%	.	14%	.
